For 34 molecules, outcome and AC50 results are on record in PubChem BioAssay (EPA / NIEHS).

Records with an inconclusive call do not appear. Active and inactive are the calls of the source. Rule for the calls: active = hit-call score of the fitted dose curve at least 0.9, where 1 is the maximum; inconclusive = response in the unintended direction; inactive = score below 0.9.

Assay [1] in a line: ATG_XTT_Cytotoxicity: Cytotoxicity Assessment in the Attagene TRANS-FACTORIAL HepG2 Assay (AID 2283584). The method in brief: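 Transfect HepG2 with GAL4-UAS reporter units, dose compound, incubate 24 h, then measure viable cell number by XTT. Fit concentration response against DMSO baseline.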
The nature of assay [2]: TOX21_p53_BLA_p2_viability: Viability Assessment in the Tox21 HCT-116 p53 Agonism Beta-lactamase Assay, Phase 2 (AID 2283591).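 Note: compound exposure lasted 16 h at 37 °C; actives lower the ATP signal meaning cytotoxicity.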 The method in brief: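 HCT-116 p53-bla cells (4000/well) rested 5 h at 37C, then received compounds in DMSO (217-fold dilution) for 16 h at 37C, 5% CO2. After the CCF4 read, CellTiter-Glo was added; ATP luminescence was read after 30 min at room temperature.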

The target in assay [3] is Cellular tumor antigen p53 (Homo sapiens) (UniProt P04637). The assay is described as follows: TOX21_p53_BLA_p3_ratio: Tox21 HCT-116 p53 Agonism Beta-lactamase Assay, Ratio, Phase 3 (AID 2283596). The method in brief: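 Cells were seeded at 4000/well, rested 5 h at 37C, then dosed with DMSO compound solutions (217-fold dilution) for 16 h. CCF4-AM substrate was loaded for 2 h at room temperature, and the 460/530 nm emission ratio was fitted for gain of signal versus DMSO.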
Sequence of Cellular tumor antigen p53 (Homo sapiens) (P04637 whole entry, looked up): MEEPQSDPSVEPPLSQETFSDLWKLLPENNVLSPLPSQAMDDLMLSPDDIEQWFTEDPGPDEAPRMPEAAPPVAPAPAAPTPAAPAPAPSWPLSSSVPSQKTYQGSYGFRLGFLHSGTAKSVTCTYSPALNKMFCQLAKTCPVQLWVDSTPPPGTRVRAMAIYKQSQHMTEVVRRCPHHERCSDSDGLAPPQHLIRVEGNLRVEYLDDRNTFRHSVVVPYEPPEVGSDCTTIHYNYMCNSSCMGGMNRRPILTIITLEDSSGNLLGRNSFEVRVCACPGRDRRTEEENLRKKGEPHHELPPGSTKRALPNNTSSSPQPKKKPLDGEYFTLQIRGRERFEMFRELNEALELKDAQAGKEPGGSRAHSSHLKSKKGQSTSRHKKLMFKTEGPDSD

Assay [4] has the same target. Put plainly: TOX21_p53_BLA_p5_ratio: Tox21 HCT-116 p53 Agonism Beta-lactamase Assay, Ratio, Phase 5 (AID 2283599). The method in brief:
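HCT-116 cells carrying a p53-inducible beta-lactamase reporter were seeded at 4000 cells/well and dosed after 5 h with compound in DMSO (217-fold dilution). After 16 h at 37C, CCF4-AM substrate was added for 2 h, and the 460/530 nm emission ratio was scored as gain-of-signal versus DMSO.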

Assay [5] can be described thus: TOX21_p53_BLA_p5_viability: Viability Assessment in the Tox21 HCT-116 p53 Agonism Beta-lactamase Assay, Phase 5 (AID 2283600). The method in brief: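 Viability is taken from cellular ATP content, measured by luciferase luminescence in the same wells after the beta-lactamase ratio read. Cells are seeded at 4000 per well and exposed to DMSO-dissolved compounds, diluted 217-fold, for 16 h.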

In assay [6] the target is Cellular tumor antigen p53 (Homo sapiens) (UniProt P04637). Put plainly: TOX21_p53_BLA_p4_ratio: Tox21 HCT-116 p53 Agonism Beta-lactamase Assay, Ratio, Phase 4 (AID 2283601). The method in brief:
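HCT116 cells carrying an inducible beta-lactamase reporter were plated at 4000 cells/well, rested 5 h, then exposed to compounds in DMSO (217-fold dilution) for 16 h at 37C. CCF4-AM substrate was loaded 2 h at room temperature; 460/530 nm emission ratio scored gain-of-signal versus DMSO.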

The target is the same in assay [7]. Put plainly: TOX21_p53_BLA_p2_ratio: Tox21 HCT-116 p53 Agonism Beta-lactamase Assay, Ratio, Phase 2 (AID 2283592). The method in brief:
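Cleaved-to-uncleaved substrate ratio (460 vs 530 nm) measured in HCT116 cells with an inducible beta-lactamase reporter linked to p53 activity. Compounds incubated 16 h at 37C before 2 h room-temperature CCF4-AM loading.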

The nature of assay [8]: TOX21_p53_BLA_p4_viability: Viability Assessment in the Tox21 HCT-116 p53 Agonism Beta-lactamase Assay, Phase 4 (AID 2283597).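 Note: hits lower the luminescence signal meaning cytotoxicity.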 The method in brief:
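Viability is taken as cellular ATP: after 16 h compound exposure of HCT116 cells and a 2 h room-temperature CCF4-AM substrate step, CellTiter-Glo reagent is added and luminescence is measured 30 min later.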

Assay [9] in a line: TOX21_p53_BLA_p3_viability: Viability Assessment in the Tox21 HCT-116 p53 Agonism Beta-lactamase Assay, Phase 3 (AID 2283593).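 Note: cells exposed to compound for 16 h before reading.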 The method in brief:
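HCT-116 cells (4000/well) rested 5 h at 37C, then got DMSO compounds by pin tool (217-fold dilution) for 16 h at 37C, 5% CO2. After the bla read, CellTiter-Glo was added and luminescence read at 30 min, room temperature.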

For `CC(C)=CCC[C@](C)(O)[C@@H]1CC=C(C)CC1`, the result in assay [1], in [2], in assay [3], in assay [4], in assay [5] and in assay [6] was inactive.
`FC1(F)C(F)(F)C(F)(F)C2(F)C(F)(C1(F)F)C(F)(F)C(F)(F)C1(F)C(F)(F)C(F)(F)C(F)(F)C(F)(F)C12F` (stereo unspecified): the molecule was called inactive in assay [1], in [2], in [7], in assay [3], in [4] and in assay [5]. The outcome in assay [6] was inactive.
Consider `CCCCC(CC)COCCC#N` (stereo unspecified), for which the outcome in assay [1], in assay [2], in [7], in assay [8], in assay [4] and in [5] was inactive.
Consider `Nc1cc([N+](=O)[O-])ccc1O`, for which the molecule was classed as inactive in assay [1], in assay [2], in assay [7], in [3], in assay [8] and in assay [4]. For the same molecule, the outcome in assay [5] was inactive.
On to `CC1=CCC(O)(C(C)C)CC1` (stereo unspecified), for which the molecule was classed as inactive in assay [1], in assay [2], in assay [7], in assay [3], in assay [8] and in [4]. In assay [6], the outcome was inactive.
Regarding `Cc1cc(C2(c3cc(C)c(O)cc3C)OS(=O)(=O)c3ccccc32)c(C)cc1O`, the outcome in [1], in assay [2], in assay [7], in assay [3] and in assay [5] was inactive.
On to `CC1(CO)CN(c2ccccc2)NC1=O` (stereo unspecified), for which the molecule was called inactive in assay [1], in [2], in assay [7], in [3], in assay [8] and in assay [4].
Take `O=c1cc(-c2ccccc2)oc2cc(O)cc(O)c12`: the outcome in assay [1], in assay [2], in assay [9], in assay [3] and in [5] was inactive. Besides, the results for the AC50 in assay [4] and in [6] were 22.3 µM (active) and 46.1 µM (active), respectively.
For `COc1cccc(OC)c1`, the molecule was classed as inactive in assay [1], in [2], in assay [7], in [9] and in [5].
In the case of `CCCCNC(=O)NS(=O)(=O)c1ccc(N)cc1`, the molecule was classed as inactive in assay [1], in [2], in assay [7], in assay [3], in assay [4] and in [5]. Besides, in assay [6], the result was inactive.
As for `CCC(=O)OCCC(C)CCC=C(C)C` (stereo unspecified), the outcome in assay [1], in [2], in [7], in assay [3], in assay [8] and in assay [4] was inactive. The outcome in assay [5] was inactive.
On to `O=C1CCCCCCCCCCCCCCO1`, for which the call in [1], in assay [2], in assay [7], in assay [4] and in assay [6] was inactive.
For the molecule `CC(C)CCCCCCCOC(=O)c1ccc(C(=O)OCCCCCCCC(C)C)c(C(=O)OCCCCCCCC(C)C)c1`, the molecule was called inactive in assay [1], in [2], in assay [3], in assay [4] and in assay [6].
As for `C=CC(=O)OCCOCCOCC`, the outcome in assay [1], in assay [2], in assay [7], in [3], in [4] and in [5] was inactive. Moreover, in assay [6], the outcome was inactive.
For `CCCCCC=CCC(=O)OC`, the result in assay [1], in assay [2], in assay [9], in assay [3] and in [5] was inactive.
Consider `c1cc(C(c2ccc(OCC3CO3)cc2)c2ccc(OCC3CO3)cc2)ccc1OCC1CO1` (stereo unspecified), for which the outcome in [1], in assay [2], in assay [9], in assay [8] and in assay [5] was inactive.
Take `O=C=NC1CCC(CC2CCC(N=C=O)CC2)CC1` (stereo unspecified): the molecule was called inactive in [1], in assay [2], in assay [7], in assay [3], in assay [8] and in assay [5]. Further, the result in assay [6] was inactive.
As to `O=C[C@@H](O)[C@H](O)[C@H](O)CO`, the molecule was called inactive in assay [1], in assay [2], in [7], in [9], in [5] and in [6].
Turning to `Fc1c(F)c(F)c(Br)c(F)c1F`, the result in assay [1], in assay [2], in assay [7], in assay [3], in [8] and in [6] was inactive.
As for `CCCCCCCCCCCCN(CCCCCCCCCCCC)CCCCCCCCCCCC`, the molecule was classed as inactive in [1], in [7], in assay [9], in assay [3] and in assay [8].
Take `CCCCOCCOCCSC#N`: the call in assay [1], in assay [2], in assay [7], in assay [3], in assay [8] and in assay [4] was inactive. The call in assay [5] and in assay [6] was inactive.
Turning to `OCCN1CCNCC1`, the molecule was classed as inactive in assay [1], in [7], in [3], in assay [8], in [4] and in assay [5]. Also, the outcome in assay [6] was inactive. Besides, the AC50 (commonly the concentration at which the activity in the assay is half-maximal) in [9] is 82.8 µM (active).
As for `O=C(O)CN(CCN(CC(=O)O)CC(=O)O)CCN(CC(=O)O)CC(=O)O`, the call in [1], in [2], in [7], in [3], in assay [8] and in [4] was inactive. Moreover, the molecule was called inactive in assay [5].
As to `COc1ccc(NC(=O)CC(C)=O)cc1`, the molecule was called inactive in assay [1], in [7], in assay [9], in assay [3], in [8] and in assay [4]. Further, the call in assay [5] and in assay [6] was inactive.
With `O=[N+]([O-])c1ccc(Nc2ccc(Nc3ccccc3)c(S(=O)(=O)O)c2)c([N+](=O)[O-])c1`, the molecule was called inactive in assay [1], in [2], in [8] and in assay [5].
On to `CC(C)=CCC/C(C)=C/COC=O`, for which the result in assay [1], in assay [2], in [7], in assay [8], in assay [4] and in assay [6] was inactive.
Turning to `C=CC(=O)OCC(O)COc1ccccc1` (stereo unspecified), the result in [1], in assay [4] and in [5] was inactive. The AC50 in assay [2] was 45.5 µM (active); in [9], 75.6 µM (active); in assay [8] it was 48.2 µM (active); in assay [6] it was 37.6 µM (active).
Take `O=Cc1ccc(F)cc1`: the molecule was called inactive in assay [1], in assay [2], in assay [7], in assay [8], in assay [5] and in assay [6].
`NCCOCCO`: the molecule was called inactive in assay [1], in assay [7], in assay [9], in assay [3], in assay [8] and in [4].
Consider `O=C1CCc2ccccc2O1`, for which the call in assay [1], in [2], in [7], in [3], in assay [8] and in [4] was inactive. Also, in assay [6], the outcome was inactive.
Regarding `CCCCc1ccc(N)cc1`, the call in assay [1], in assay [2], in assay [9], in assay [3], in [8] and in [4] was inactive. Besides, in [6], the result was inactive.
Turning to `CC(C)[C@@H]1CC[C@@H](C)CC1=O`, the molecule was called inactive in assay [1], in assay [7], in assay [9], in assay [3], in assay [8] and in [4].
`CCC(C)CCCC(C)(C)O` (stereo unspecified): the molecule was called inactive in [1], in assay [2], in [7], in assay [9] and in assay [6].
`CSc1nc(NC2CC2)nc(NC(C)(C)C)n1`: the molecule was classed as inactive in assay [1], in assay [2], in assay [9], in [8] and in [4].
